Twelve compounds from PubChem BioAssay (NCATS) can be followed below.

“And” between values parts separate entries of the source, which are not always exact repeats. Equal entries are not always repeated. Results filed as inconclusive are left out. A structure can be active in one record and inactive in another. The source made the active and inactive calls. Unless noted, calls follow the shape of the dose curve; as a rule, active = well fitted curve in the direction sought with a large enough effect; inconclusive = small, poorly fitted or top-dose-only effect, or another doubt; inactive = no such curve, though single readings can be large; an effect the other way counts as inactive or inconclusive.

The nature of experiment [1]: qHTS assay for small molecule agonists of the antioxidant response element (ARE) signaling pathway (AID 651741; active = well fitted activation curve with a large enough effect in the signal ratio; the % refers to the signal ratio; also: potency is read from the fitted curve at half-maximal effect; as to activation: % of control where 0% means no effect). A digest of the protocol:
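HepG2 ARE-bla cells plated at 2,000 cells/well and incubated 5 h at 37 C/5% CO2 received 23 nL compound in DMSO. After 16 h at 37 C, LiveBLAzer B/G FRET substrate was applied for 2 h at room temperature and fluorescence read.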
On the technique in general: Quantitative high-throughput screening tests each substance at several concentrations.

Experiment [2] in a line: qHTS assay for small molecule activators of the p53 signaling pathway (AID 651743; active = well fitted activation curve with a large enough effect in the signal ratio, not every such curve was filed as active; the % refers to the signal ratio; also: series mostly up to about 92 µM; % of control where 0% means no effect). The note with it: HCT-116 p53RE-bla, beta-lactamase FRET ratio, 16 h; activation: stronger effect = higher value. A digest of the protocol:
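HCT-116 p53RE-bla, 4,000 cells/well; 5 h settle; cpd/DMSO 16 h, 37 C; LiveBLAzer B/G 2 h RT; fluorescence intensity.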

Experiment [3] is described as follows: qHTS assay for small molecule activators of the nuclear factor-kappa B (NF-kB) signaling pathway (AID 651749; active = well fitted activation curve with a large enough effect in the signal ratio; the % refers to the signal ratio; also: series mostly up to about 77 µM; % of control where 0% means no effect). The note with it: NF-kB-bla ME-180 cells, beta-lactamase FRET ratio, 16 h; stronger effect = higher value. In a few lines:
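Incubation lasted 16 hr at 37C in 5% CO2 after 23 nL compound addition to ME-180 NF-kB-bla cells. Activation appears as beta-lactamase-mediated FRET loss.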

Experiment [4] can be described thus: qHTS assay for small molecule disruptors of the mitochondrial membrane potential - 1 hr assay (AID 651754; calls by dose curve; also: % is scaled to controls: 0 for no effect and ±100 for the full control effect; nearly all actives have a fitted effect of over 35% in size). A digest of the protocol: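 Steps: seed HepG2 cells and let attach overnight; pin-transfer compound or vehicle; incubate 1 hr at 37C; add Mito-MPS dye for 30 min; read two-channel fluorescence for monomer and aggregate forms.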
A short description of experiment [5]: qHTS assay for small molecule disruptors of the mitochondrial membrane potential - 5 hr assay (AID 651755; calls by dose curve; also: % is scaled to controls: 0 for no effect and ±100 for the full control effect; nearly all actives have a fitted effect of over 40% in size). In a few lines: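 HepG2 cells (2,000/well), attached overnight, exposed to compound 5 hr at 37C, then Mito-MPS dye 30 min. Fluorescence read for monomers (490/535 nm) and aggregates (540/590 nm).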
Experiment [6] addresses Tumor necrosis factor (Homo sapiens) (UniProt P01375). Nature of the experiment: qHTS assay to identify small molecules that stimulate Tumor Necrosis Factor-alpha (TNF-alpha) secretion (AID 651757; active = well fitted curve in the direction sought with a large enough effect in the signal ratio; the % refers to the signal ratio; also: 0% is about no effect). A digest of the protocol: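 Secreted TNF-alpha from compound-treated THP-1 cells (17 hrs, 37 C) was quantified with a homogeneous time-resolved fluorescence antibody assay.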

Experiment [7] in a line: qHTS assay for environmental chemicals that activate the Aryl hydrocarbon Receptor (AhR) signaling pathway (AID 651777). Also: % of control where 0% means no effect; nearly all actives have a fitted effect of over 15% in size. The note with it: 1A2-DRE human hepatoma cells, luciferase, 24 h; stronger effect = higher value. In a few lines:
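Reporter gene assay: hepatoma cells with DRE/CYP1A2-luciferase, 24 hr compound incubation at 37 C, 5% CO2, luminescence after One-Glo (30 min, RT).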

Experiment [8] concerns the target Peroxisome proliferator-activated receptor alpha (Homo sapiens) (UniProt Q07869). As to the kind of experiment: qHTS assay for small molecule agonists of the peroxisome proliferator-activated receptor alpha (PPARalpha) signaling pathway (AID 651778). Also: % of control where 0% means no effect. As to conditions: PathHunter PPARalpha complementation, chemiluminescence, 6 h; stronger effect = higher value. In a few lines: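 Enzyme-fragment complementation assay in which ligand-bound PPARalpha translocates and forms an active enzyme that generates chemiluminescence. Cells were plated overnight, exposed to compound for 6 hr at 37 C, and then given detection reagent for 60 min at room temperature.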

Experiment [9] is described as follows: qHTS assay for small molecule agonists of the antioxidant response element (ARE) signaling pathway measured by Nrf2-dependant transcriptional activity (AID 720636; active = well fitted curve in the direction sought with a large enough effect in the repeat runs; an effect the other way counts as inactive or inconclusive;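 also: HepG2 cells with an ARE-driven luciferase reporter; % of control where 0% means no effect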). In a few lines: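 Nrf2-dependent transcription is measured in ARE-luc HepG2 cells: compound is applied for 16 hr at 37 C after a 6 hr attachment period, and luciferase activity is quantified by luminescence using ONE-Glo.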

A short description of experiment [10]: qHTS assay for small molecule antagonists of the retinoid-related orphan receptor gamma (ROR-gamma) signaling pathway - cell viability counter screen (AID 720652; active = well fitted curve in the direction sought with a large enough effect in the repeat runs; an effect the other way counts as inactive or inconclusive;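 also: series mostly up to about 92 µM; compound exposure lasted 16 hr before ATP read; % is scaled to controls: 0 for no effect and ±100 for the full control effect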). A digest of the protocol: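 Cytotoxicity is quantified via intracellular ATP (CellTiter-Glo luminescence) in doxycycline-induced CHO ROR response element-luciferase reporter cells treated with compound for 16 hr at 37 C, 5% CO2.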

The nature of experiment [11]: qHTS assay for small molecule agonists of the antioxidant response element (ARE) signaling pathway measured by Nrf2-dependant transcriptional activity - cell viability counter screen (AID 720653; active = well fitted curve in the direction sought with a large enough effect in the repeat runs; an effect the other way counts as inactive or inconclusive; also: % is scaled to controls: 0 for no effect and ±100 for the full control effect). The note with it: ARE-bla HepG2 viability, CellTiter-Glo ATP luminescence, 16 h; stronger effect = lower value. In a few lines:
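ARE-bla HepG2 cells treated with compounds for 16 h at 37C; this counter screen measures viability as intracellular ATP by CellTiter-Glo luminescence after 30 min at room temperature.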

For experiment [12], the target named is Nuclear receptor ROR-gamma (Homo sapiens) (UniProt P51449). As to the kind of experiment: qHTS assay for small molecule antagonists of the retinoid-related orphan receptor gamma (ROR-gamma) signaling pathway (AID 651802). Also: series mostly up to about 92 µM; % is scaled to controls: 0 for no effect and ±100 for the full control effect; nearly all actives have a fitted effect of over 60% in size. In a few lines: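 Antagonism is scored as a fall in luminescence from a RORE-luciferase reporter in CHO cells expressing ROR under a TET-inducible promoter, measured 16hr after doxycycline induction in the presence of compound.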
Chain of Nuclear receptor ROR-gamma (Homo sapiens) (P51449 whole entry, looked up): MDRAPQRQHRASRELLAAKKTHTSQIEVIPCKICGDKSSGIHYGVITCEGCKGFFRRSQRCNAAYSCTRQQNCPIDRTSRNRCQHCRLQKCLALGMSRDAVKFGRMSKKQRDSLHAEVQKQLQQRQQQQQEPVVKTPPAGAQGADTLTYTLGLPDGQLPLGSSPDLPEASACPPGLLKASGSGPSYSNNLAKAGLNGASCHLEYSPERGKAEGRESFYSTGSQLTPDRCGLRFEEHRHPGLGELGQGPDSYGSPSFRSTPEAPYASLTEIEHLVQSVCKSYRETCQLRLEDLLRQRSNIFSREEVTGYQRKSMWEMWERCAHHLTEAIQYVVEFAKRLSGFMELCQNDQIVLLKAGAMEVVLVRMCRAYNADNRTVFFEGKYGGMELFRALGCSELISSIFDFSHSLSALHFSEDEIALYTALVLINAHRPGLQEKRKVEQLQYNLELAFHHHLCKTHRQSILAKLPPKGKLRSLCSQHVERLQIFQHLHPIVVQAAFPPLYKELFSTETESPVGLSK

Experiment [13] addresses Arylsulfatase A (Homo sapiens) (UniProt P15289). Nature of the experiment: qHTS screen for enhancers of Arylsulfatase A (ASA1): LOPAC Validation Assay (AID 720538). Also: 0% is about no effect. As to conditions: outcome: dose series up to 57.5 µM. In a few lines:
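SV40-transformed skin fibroblasts from an MLD patient (ASA-I179S) were treated with compounds for 48h at 37 degree C, then lysed with 0.5mM pNCS final substrate for 14h at room temperature; NaOH stop, fluorescence read (Ex=525 nm; Em=598 nm).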

Experiment [14] can be described thus: qHTS for Activators of Parkin Expression: LOPAC Validation Assay (NLuc Reporter) (AID 720572;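 also: 0% = DMSO and 100% = positive control compound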). In a few lines: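 Neuronal cells with a Parkin promoter-driven FLuc/NLuc coincidence reporter were treated 24 h at 37 C in 7-point dose response (LOPAC). NLuc luminescence read after FLuc; signals normalized to DMSO and positive control (100%).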
Experiment [15] in a line: qHTS for Activators of Parkin Expression: LOPAC Validation Assay (FLuc Reporter) (AID 720573;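 also: 0% = DMSO and 100% = positive control compounds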). A digest of the protocol:
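Neuronal cell line stably carrying FLuc/NLuc coincidence reporter under Parkin promoter; cells plated 24 h, then compounds added in 7-point dose response for 24 h at 37 C. FLuc luminescence read; normalized to DMSO and positive control (100%).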

Experiment [16] addresses Hexokinase-4 (Homo sapiens) + Glucokinase regulatory protein (Homo sapiens) (UniProt P35557+Q14397). As to the kind of experiment: qHTS assay for inhibitors of recombinant human GCK-GKRP interaction: Diaphorase-coupled assay (AID 743205). A digest of the protocol:
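GST-GCK (10 nM) with FLAG-GKRP (10 nM), 5 mM glucose and 0.4 mM ATP in pH 7.6 Hepes; compounds preincubated 20 min with substrate. G6PDH/diaphorase coupling converts resazurin to resorufin, read kinetically (ex 525/em 590 nm) for 30 min.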

For experiment [17], the target named is Tyrosine-protein kinase Yes (Homo sapiens) (UniProt P07947). As to the kind of experiment: qHTS for small molecule inhibitors of Yes1 kinase: Primary Screen (AID 686947).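 Also: plate controls were DMSO with enzyme for no effect and no-enzyme DMSO wells for full effect; nearly all actives have a fitted effect of over 60% in size.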 In a few lines: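 ADP-Glo luminescence readout; final 4 nM Yes1, 0.1 mM ATP, 0.3 mg/mL poly(E4Y), Tris pH 7.5, MgCl2, DTT, Brij-35. 20 min compound preincubation, 60 min reaction at RT. Normalized to DMSO wells with and without enzyme.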
Chain of Tyrosine-protein kinase Yes (Homo sapiens) (P07947 whole entry, looked up): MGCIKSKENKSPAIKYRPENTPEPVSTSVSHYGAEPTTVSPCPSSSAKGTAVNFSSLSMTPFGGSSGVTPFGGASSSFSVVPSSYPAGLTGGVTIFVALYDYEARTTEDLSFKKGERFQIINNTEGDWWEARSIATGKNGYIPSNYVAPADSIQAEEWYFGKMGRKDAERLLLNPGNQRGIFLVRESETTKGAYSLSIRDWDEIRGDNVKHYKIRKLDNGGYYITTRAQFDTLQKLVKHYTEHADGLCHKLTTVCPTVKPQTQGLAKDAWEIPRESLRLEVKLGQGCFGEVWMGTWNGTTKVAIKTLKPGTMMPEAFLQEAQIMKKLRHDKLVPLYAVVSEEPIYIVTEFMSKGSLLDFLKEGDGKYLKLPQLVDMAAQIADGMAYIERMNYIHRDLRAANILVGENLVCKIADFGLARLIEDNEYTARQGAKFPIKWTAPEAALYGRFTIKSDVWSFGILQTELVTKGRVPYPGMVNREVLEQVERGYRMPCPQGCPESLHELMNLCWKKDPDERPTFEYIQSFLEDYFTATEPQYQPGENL

Experiment [18] is described as follows: qHTS for small molecule inhibitors of Yes1 kinase: Counter Assay (AID 686950).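 Also: no kinase present so only ADP-Glo detection of a fixed ADP amount is tested; luminescence from ADP-Glo reporting ADP in a fixed ATP and ADP mixture; series mostly up to about 77 µM; 0% = DMSO wells with ATP plus ADP and -100% = ATP-only wells without ADP.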 A digest of the protocol: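 Enzyme-free detection counter-screen: compounds preincubated 20 min in buffer, then 0.08 mM ATP plus 0.02 mM ADP added for 60 min at room temperature; ADP-Glo luminescence. Buffer 50 mM Tris pH 7.5, 10 mM MgCl2, 150 mM NaCl; normalized to ATP+ADP and ATP-only controls.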

The nature of experiment [19]: qHTS assay to identify small molecules that stimulate interleukin-8 (IL-8) secretion (AID 651758; active = well fitted activation curve with a large enough effect in the signal ratio; the % refers to the signal ratio; also: 0% is about no effect). A digest of the protocol: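 THP-1 cells (2000/well) exposed to compound 16 h at 37 C; secreted IL-8 then detected by HTRF with cryptate- and XL665-labelled anti-IL-8 antibody pair after 1-3 h at room temperature.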

Chain of Hexokinase-4 (Homo sapiens) + Glucokinase regulatory protein (Homo sapiens) (P35557 whole entry, looked up): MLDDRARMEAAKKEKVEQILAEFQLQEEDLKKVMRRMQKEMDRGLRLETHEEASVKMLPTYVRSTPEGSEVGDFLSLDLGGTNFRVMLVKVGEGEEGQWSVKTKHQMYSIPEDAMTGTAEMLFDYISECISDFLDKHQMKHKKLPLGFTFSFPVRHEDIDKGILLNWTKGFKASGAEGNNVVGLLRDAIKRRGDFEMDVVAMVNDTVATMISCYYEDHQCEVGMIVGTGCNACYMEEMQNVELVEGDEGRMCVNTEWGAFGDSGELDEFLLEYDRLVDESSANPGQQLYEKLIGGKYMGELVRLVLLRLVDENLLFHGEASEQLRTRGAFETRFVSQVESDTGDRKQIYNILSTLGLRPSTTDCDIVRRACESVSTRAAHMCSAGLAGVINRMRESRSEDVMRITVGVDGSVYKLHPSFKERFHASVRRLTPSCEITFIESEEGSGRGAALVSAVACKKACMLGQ
Chain of Hexokinase-4 (Homo sapiens) + Glucokinase regulatory protein (Homo sapiens) (Q14397 whole entry, looked up): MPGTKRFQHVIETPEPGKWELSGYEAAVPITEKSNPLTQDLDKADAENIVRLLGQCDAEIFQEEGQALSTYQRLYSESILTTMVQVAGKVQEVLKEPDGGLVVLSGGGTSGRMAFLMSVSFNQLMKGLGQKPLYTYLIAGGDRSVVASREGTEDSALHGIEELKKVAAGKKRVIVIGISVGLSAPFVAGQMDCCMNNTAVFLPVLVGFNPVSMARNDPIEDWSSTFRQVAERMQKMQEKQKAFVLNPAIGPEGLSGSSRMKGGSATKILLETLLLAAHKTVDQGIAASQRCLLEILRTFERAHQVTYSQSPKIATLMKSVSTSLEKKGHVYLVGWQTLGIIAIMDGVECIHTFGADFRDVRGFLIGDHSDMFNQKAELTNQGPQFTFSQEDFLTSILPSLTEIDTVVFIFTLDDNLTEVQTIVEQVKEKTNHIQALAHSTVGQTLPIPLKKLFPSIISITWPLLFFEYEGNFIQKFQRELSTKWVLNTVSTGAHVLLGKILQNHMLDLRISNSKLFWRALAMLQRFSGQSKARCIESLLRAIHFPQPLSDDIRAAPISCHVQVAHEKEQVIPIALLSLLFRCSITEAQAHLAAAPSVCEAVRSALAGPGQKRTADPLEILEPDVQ
Chain of Tumor necrosis factor (Homo sapiens) (P01375 whole entry, looked up): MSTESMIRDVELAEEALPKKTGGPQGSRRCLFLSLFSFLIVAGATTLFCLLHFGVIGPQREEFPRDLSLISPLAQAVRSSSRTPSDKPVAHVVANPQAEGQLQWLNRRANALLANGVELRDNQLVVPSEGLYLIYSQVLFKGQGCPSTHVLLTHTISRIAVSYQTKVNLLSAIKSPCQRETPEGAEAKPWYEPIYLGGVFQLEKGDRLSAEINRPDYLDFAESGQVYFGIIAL
Chain of Peroxisome proliferator-activated receptor alpha (Homo sapiens) (Q07869 whole entry, looked up, the tested form may be a part): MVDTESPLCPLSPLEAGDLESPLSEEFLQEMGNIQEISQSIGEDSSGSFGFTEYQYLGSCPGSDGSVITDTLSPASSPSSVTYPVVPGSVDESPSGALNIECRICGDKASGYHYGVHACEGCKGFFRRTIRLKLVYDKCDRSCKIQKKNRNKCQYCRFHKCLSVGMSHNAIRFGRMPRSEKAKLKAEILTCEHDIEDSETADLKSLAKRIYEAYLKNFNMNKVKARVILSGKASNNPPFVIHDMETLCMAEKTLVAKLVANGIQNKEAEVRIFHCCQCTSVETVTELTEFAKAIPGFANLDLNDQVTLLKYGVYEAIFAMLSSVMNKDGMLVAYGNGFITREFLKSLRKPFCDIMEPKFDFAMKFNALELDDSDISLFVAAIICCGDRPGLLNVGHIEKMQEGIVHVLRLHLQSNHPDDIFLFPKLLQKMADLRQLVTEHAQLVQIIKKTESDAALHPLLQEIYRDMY
Chain of Arylsulfatase A (Homo sapiens) (P15289 whole entry, looked up): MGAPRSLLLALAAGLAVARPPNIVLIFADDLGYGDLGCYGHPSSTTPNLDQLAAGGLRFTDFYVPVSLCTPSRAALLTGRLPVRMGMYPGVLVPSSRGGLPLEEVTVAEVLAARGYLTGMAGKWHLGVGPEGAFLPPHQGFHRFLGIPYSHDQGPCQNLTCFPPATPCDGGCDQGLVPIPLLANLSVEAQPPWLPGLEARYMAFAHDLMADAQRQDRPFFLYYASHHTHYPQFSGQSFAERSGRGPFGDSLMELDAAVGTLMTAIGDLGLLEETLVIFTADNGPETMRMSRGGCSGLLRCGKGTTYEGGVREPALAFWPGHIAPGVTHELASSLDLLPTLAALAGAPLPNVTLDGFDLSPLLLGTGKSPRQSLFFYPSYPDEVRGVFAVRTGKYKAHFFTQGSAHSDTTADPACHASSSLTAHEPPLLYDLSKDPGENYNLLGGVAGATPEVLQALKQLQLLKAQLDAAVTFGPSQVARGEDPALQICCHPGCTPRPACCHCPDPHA

In the case of `CCOC(=O)CC(SP(=S)(OC)OC)C(=O)OCC` (stereo not given), in [1], the Potency was 48.6 µM (active). The activation was -1.29% (inactive) and 0.916% (inactive) and -0.523% (inactive) in experiment [2]; -3.4% (inactive) and -2.42% (inactive) in experiment [3]; 1.62% (inactive) and 10.4% (inactive) and -0.452% (inactive) in experiment [7]. In addition, the Potency result in experiment [4] and in experiment [5] was “inactive” each time. The outcome in experiment [6], in [9] and in experiment [10] was inactive. Moreover, the max response in experiment [8] is -2.48% (inactive) and 0.447% (inactive) and -3.85% (inactive); in experiment [11], 25% (inactive) and -5.73% (inactive) and -3.35% (inactive).

Regarding `CC(C)c1cccc(C(C)C)c1O`, the Potency entry in experiment [1], in experiment [4], in [5] and in experiment [12] was “inactive” throughout. For the same compound, the activation is 0.635% (inactive) in experiment [2], 1.44% (inactive) in [3] and 0.116% (inactive) in experiment [7]. Moreover, the compound was called inactive in experiment [6], in [13], in experiment [14], in [15], in [9] and in [10]. Further, the outcome in experiment [16] was inactive. Also, the max response in [8] was -5.67% (inactive); in [11] it was -3.43% (inactive).

For the compound `CC(=O)N1CCN(c2ccc(OC[C@H]3CO[C@](Cn4ccnc4)(c4ccc(Cl)cc4Cl)O3)cc2)CC1`, the Potency in [1] was 30.6 µM (active).

In the case of `Oc1ccccc1`, the Potency entry in experiment [1] is “inactive and 1000 µM (active)”.

In the case of `O=P1(N(CCCl)CCCl)NCCCO1` (stereo not given), the Potency entry in experiment [1] and in [12] was “inactive” throughout. Further, the activation in experiment [2] is -1.12% (inactive) and -2.77% (inactive); in experiment [3], -0.934% (inactive) and -1.34% (inactive); in [7], 0.318% (inactive) and -1.16% (inactive). Also, the compound was called inactive in [6], in [17], in experiment [18], in experiment [13], in experiment [14] and in [15]. In addition, the outcome in experiment [9], in experiment [10] and in experiment [16] was inactive. Besides, the max response was 7.32% (inactive) and -1.68% (inactive) in experiment [8]; 1.71% (inactive) and -4.84% (inactive) in experiment [11].

Regarding `COC(=O)C(c1ccccc1)C1CCCCN1` (stereo not given), the activation in [2] is -1.5% (inactive) and -3.75% (inactive); in experiment [3], 0.137% (inactive) and 0.745% (inactive); in [7], 0.112% (inactive) and -0.732% (inactive). For the same compound, the Potency entry in [4], in [5] and in experiment [12] was “inactive” each time. Moreover, the compound was called inactive in [6], in [19], in experiment [9] and in [10]. The max response in experiment [8] is -1.82% (inactive) and 0.192% (inactive); in experiment [11], 3.62% (inactive) and -0.896% (inactive).

With `Nc1ccc([As](=O)(O)O)cc1`, the Potency result in experiment [1] was “inactive”. For the same compound, the activation was -0.538% (inactive) in experiment [2] and -0.596% (inactive) in experiment [3]. The max response in experiment [8] was -1.85% (inactive); in [11], -9.13% (inactive). Moreover, in [9], the call was inactive.

Regarding `Nc1nc(N)nc(NC2CC2)n1`, the Potency entry in experiment [1] is “inactive”. For the same compound, the activation in experiment [2] is -0.84% (inactive); in [3], -2.39% (inactive); in experiment [7] it was 0.42% (inactive). The max response in experiment [8] was -0.264% (inactive); in experiment [11], 14.5% (inactive). In experiment [9], the outcome was inactive.

As for `O=C(O)c1cc(O)c(O)c(O)c1`, the Potency in experiment [1] is 4.22 µM (active).

In the case of `NCCc1ccc(O)cc1`, the Potency entry in [1], in experiment [5] and in experiment [12] was “inactive” each time. The activation is -2.23% (inactive) in experiment [2], -0.88% (inactive) in experiment [3] and -0.313% (inactive) in experiment [7]. For the same compound, the compound was classed as inactive in experiment [6], in experiment [13], in experiment [14], in experiment [15], in [9] and in [10]. Also, the outcome in [16] was inactive. Also, the max response in [8] is -1.42% (inactive); in experiment [11] it was 13.6% (inactive).

As for `CCCC(C)(COC(N)=O)COC(N)=O`, the Potency result in [1], in experiment [4], in experiment [5] and in experiment [12] was “inactive” each time. Also, the activation in experiment [2] is 1.72% (inactive) and -1.16% (inactive); in [3] it was 0.11% (inactive) and -1.2% (inactive); in experiment [7], 1.18% (inactive) and -0.314% (inactive). The compound was classed as inactive in experiment [6], in [9] and in [10]. Further, the max response is -0.626% (inactive) and -5.23% (inactive) in [8]; 2.78% (inactive) and -4.68% (inactive) in experiment [11].

For `O=C1c2ccccc2C(=O)C1C(=O)C(c1ccccc1)c1ccccc1`, in experiment [1], the Potency is 61.1 µM (active). Also, the activation in [2] is 23.1% (inactive); in [3], -1.82% (inactive); in experiment [7] it was 5.81% (inactive). The values for the max response in experiment [8] and in [11] were -1.83% (inactive) and -16.2% (inactive), respectively. Besides, the compound was classed as inactive in experiment [9].
